Measured values taken from PubChem BioAssay (NCI).
Compounds without any hit were thinned out: in the full panel of roughly 79,000, 15% have a hit. The source made the active and inactive calls. Cut-off read from the data, not from the text of the source: active = growth inhibition above about 70%; inactive = the rest.

Assays:
[1] = NCI Yeast Anticancer Drug Screen. Data for the rad52 strain (AID 147);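 note: 0% = growth of vehicle-treated control cultures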; settings: S. cerevisiae rad52 mutant growth inhibition, active compounds read high
How it was run: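 Growth of repair-deficient yeast cells was compared between compound-treated and vehicle-treated cultures to give percent inhibition.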

[2] = NCI Yeast Anticancer Drug Screen. Data for the wt1 strain (AID 149);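 note: 0% = growth of vehicle-treated wt1 cultures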; settings: S. cerevisiae wt1 strain (SPY 50644) growth inhibition, active compounds read high
How it was run: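 Compounds are added to wt1 yeast cultures. Growth is then measured. Inhibition is expressed relative to vehicle-treated controls.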

[3] = NCI Yeast Anticancer Drug Screen. Data for the rad50EPP+ strain (AID 151);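 note: 0% = growth of vehicle-treated control cultures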; settings: S. cerevisiae rad50 mutant strain, active compounds read high
How it was run: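 Measured: growth inhibition of rad50EPP+ yeast. Reference: vehicle-treated controls. Screen uses strains with defined genetic alterations in DNA damage repair or cell cycle control.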

[4] = NCI Yeast Anticancer Drug Screen. Data for the mgt1 strain (AID 153); settings: S. cerevisiae mgt1 mutant growth inhibition, active compounds read high
How it was run: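 Compounds were applied to mgt1 mutant yeast, and growth was then compared against vehicle-treated control cultures to give percent inhibition.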

[5] = NCI Yeast Anticancer Drug Screen. Data for the rad50 strain (AID 155);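 note: 0% = growth of vehicle-only cultures of the same strain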; settings: S. cerevisiae rad50 strain growth inhibition, active compounds read high
How it was run: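 Inhibition values express reduced yeast growth in compound-treated cultures relative to vehicle-treated controls.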

[6] = NCI Yeast Anticancer Drug Screen. Data for the mec2-1 strain (AID 157); settings: S. cerevisiae mec2-1 strain, active compounds read high
How it was run: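 Compounds were applied to mec2-1 yeast cells. Their growth was then compared with that of vehicle-treated cultures to give growth inhibition.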

[7] = NCI Yeast Anticancer Drug Screen. Data for the rad14 strain (AID 159);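 note: 0% = growth of vehicle-treated control cultures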; settings: S. cerevisiae rad14 strain growth inhibition, active compounds read high
How it was run: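 A mutant yeast strain defective in DNA damage repair is treated with compound; inhibition of its growth is scored against untreated, vehicle-exposed cultures.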

[8] = NCI Yeast Anticancer Drug Screen. Data for the sgs1 mgt1 strain (AID 161);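 note: 0% = growth of cultures given vehicle only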; settings: S. cerevisiae sgs1 mgt1 strain, active compounds read high
How it was run: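 Compounds are added to genetically altered yeast, and growth is compared with cultures given vehicle alone to give percent inhibition.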

[9] = NCI Yeast Anticancer Drug Screen. Data for the CLN2oe strain (AID 163);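 note: 0% = growth of vehicle-only control cultures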; settings: S. cerevisiae CLN2oe strain, active compounds read high
How it was run: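 Cells of an engineered yeast line with disturbed cell-cycle regulation are treated with compound. Inhibition of growth is then calculated relative to the vehicle-treated reference.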

[10] = NCI Yeast Anticancer Drug Screen. Data for the cln2 rad14 strain (AID 165);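 note: 0% = growth equal to vehicle treated cultures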; settings: S. cerevisiae cln2 rad14 strain, active compounds read high
How it was run: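 Strain: cln2 rad14 yeast, altered in cell cycle control and DNA damage repair. Read-out: growth inhibition vs vehicle.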

[11] = NCI Yeast Anticancer Drug Screen. Data for the bub3 strain (AID 167); settings: S. cerevisiae bub3 mutant strain, active compounds read high
How it was run: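 Steps: expose the mutant yeast strain to compound; grow alongside vehicle-treated cultures; measure growth; express inhibition against the vehicle cultures.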

[12] = NCI Yeast Anticancer Drug Screen. Data for the wt2 strain (AID 169);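 note: 0% = growth of vehicle-treated yeast cultures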; settings: S. cerevisiae wt2 strain growth inhibition, active compounds read high
How it was run: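 Growth of compound-treated yeast is measured and expressed as inhibition relative to vehicle-only controls.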

[13] = NCI Yeast Anticancer Drug Screen. Data for the sgs1 strain (AID 173);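 note: 0% = growth of vehicle-only control cultures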; settings: S. cerevisiae sgs1 mutant, active compounds read high
How it was run: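 Strain with an altered DNA repair or cell cycle pathway exposed to compound. Growth then measured. Value = inhibition versus vehicle control.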

[14] = NCI Yeast Anticancer Drug Screen. Data for the mlh1 rad18 strain (AID 175); settings: S. cerevisiae mlh1 rad18 strain growth inhibition, active compounds read high
How it was run: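 A repair-deficient yeast strain is exposed to test compound, and growth is scored relative to vehicle-treated controls.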

[15] = NCI Yeast Anticancer Drug Screen. Data for the rad18 strain (AID 177); settings: S. cerevisiae rad18 mutant growth inhibition, active compounds read high
How it was run: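 DNA-repair-defective yeast; compound treatment; growth inhibition scored against vehicle.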

[16] = at 5.0 µM (retest, dose inferred, filed as 0.5)
[17] = at 50.0 µM (retest, dose inferred, filed as 5.0)

Measured: growth inhibition

C/C(=N\NC(N)=O)C(CN1CCOCC1)C(c1ccccc1)c1c(O)c2ccccc2oc1=O (stereo not drawn)
active: [5]; [16] 89% | [5]; [17] 89% | [5]; at 50.0 µM 70.2% | [8]; [16] 89% | [8]; [17] 89% | [8]; at 50.0 µM 78.2%
inactive: [1]; at 1.2 µM 1% | [1]; at 3.7 µM 2% | [1]; at 11.0 µM 0% | [1]; at 33.0 µM 1% | [1]; at 100.0 µM -1% | [2]; at 1.2 µM 6% | [2]; at 3.7 µM 1% | [2]; at 11.0 µM 1% | [2]; at 33.0 µM 0% | [2]; at 100.0 µM -1% | [3]; at 1.2 µM -2% | [3]; at 3.7 µM 4% | [3]; at 11.0 µM 1% | [3]; at 33.0 µM -1% | [3]; at 100.0 µM -10% | [4]; at 1.2 µM -2% | [4]; at 3.7 µM 2% | [4]; at 11.0 µM -3% | [4]; at 33.0 µM 0% | [4]; at 100.0 µM -24% | [5]; at 1.2 µM -1% | [5]; at 3.7 µM 6% | [5]; at 11.0 µM 9% | [5]; at 33.0 µM 5% | [5]; at 100.0 µM -6% | [6]; at 1.2 µM 4% | [6]; at 3.7 µM 6% | [6]; [16] 13% | [6]; at 11.0 µM 6% | [6]; at 33.0 µM 7% | [6]; [17] 13% | [6]; at 50.0 µM 53.6% | [6]; at 100.0 µM 4% | [7]; at 1.2 µM 7% | [7]; at 3.7 µM 8% | [7]; at 11.0 µM 2% | [7]; at 33.0 µM 2% | [7]; at 100.0 µM 3% | [9]; at 1.2 µM 4% | [9]; at 3.7 µM 3% | [9]; at 11.0 µM 4% | [9]; at 33.0 µM 4% | [9]; at 100.0 µM -2% | [10]; [16] -7% | [10]; [17] -7% | [10]; at 50.0 µM 59.9% | [11]; at 1.2 µM 4% | [11]; at 3.7 µM 1% | [11]; [16] -7% | [11]; at 11.0 µM 2% | [11]; at 33.0 µM 5% | [11]; [17] -7% | [11]; at 50.0 µM 68% | [11]; at 100.0 µM 1% | [12]; at 1.2 µM 2% | [12]; at 3.7 µM 0% | [12]; at 11.0 µM 0% | [12]; at 33.0 µM -2% | [12]; at 100.0 µM -4% | [13]; at 1.2 µM -2% | [13]; at 3.7 µM 3% | [13]; at 11.0 µM 1% | [13]; at 33.0 µM -1% | [13]; at 100.0 µM -5% | [14]; [16] 40% | [14]; [17] 40% | [14]; at 50.0 µM 63.2% | [15]; at 1.2 µM 2% | [15]; at 3.7 µM 0% | [15]; at 11.0 µM 6% | [15]; at 33.0 µM 1% | [15]; at 100.0 µM -7%
